Measured values as given in PubChem BioAssay (Tox21).
Records with an inconclusive call do not appear. Active and inactive are the calls of the source. The call rests on the fitted dose curve; in most records, active means well fitted curve in the direction sought with a large enough effect in the repeat runs; inconclusive means weak or mixed curves; inactive means no such curve, though single readings can be large; an effect the other way counts as inactive or inconclusive.

How the values were obtained:
[1] = qHTS RealTime-Glo MT Cell Viability Assay in HepG2 cells - 24 hour (AID 1224867); further: nearly all actives have a fitted effect of over 50% in size
Procedure, shortened: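 Viability was tracked continuously by NanoLuc luminescence from prosubstrate reduced by living HepG2 cells, at successive time points over 40 h of compound exposure. Cells with reagent were preincubated 5 h at 37 °C before compound addition.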

[2] = qHTS RealTime-Glo MT Cell Viability Assay in HEK293 cells - 32 hour (AID 1224868); further: top concentration of the series differs between compounds; nearly all actives have a fitted effect of over 50% in size
Procedure, shortened: (§1)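 Viability tracked continuously by luminescence as live cells reduce a prosubstrate for NanoLuc; HEK293 cells preincubated 5 h, compound-treated at 37 C, and read at 0, 8, 16, 24, 32 and 40 h.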

[3] = A CellTox Green Cytotoxicity Assay to monitor cytotoxicity in HEK293 cells - 0 hour (AID 1224869); further: nearly all actives have a fitted effect of over 50% in size
Procedure, shortened: (§2)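 Nonlytic real-time cytotoxicity: HEK293 + CellTox Green reagent plated, 5 h preincubation, pintool compound addition (23 nL in DMSO), 37 C for 40 h, fluorescence measured at successive time points.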

[4] = qHTS RealTime-Glo MT Cell Viability Assay in HepG2 cells - 40 hour (AID 1224870); further: nearly all actives have a fitted effect of over 50% in size
Procedure, shortened: (§3)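 Real-time viability: cells seeded at 600 per well together with NanoLuc and cell-permeant prosubstrate, compounds added after 5 h incubation. Luminescence tracked at 0, 8, 16, 24, 32 and 40 h of exposure.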

[5] = A CellTox Green Cytotoxicity Assay to monitor cytotoxicity in HEK293 cells - 40 hour (AID 1224871); further: nearly all actives have a fitted effect of over 45% in size
Procedure, shortened: as §2

[6] = qHTS RealTime-Glo MT Cell Viability Assay in HepG2 cells - 8 hour (AID 1224873); further: nearly all actives have a fitted effect of over 55% in size
Procedure, shortened: as §3

[7] = qHTS RealTime-Glo MT Cell Viability Assay in HEK293 cells - 40 hour (AID 1224874); conditions: RealTime-Glo luminescence; max response: stronger effect = lower value; further: nearly all actives have a fitted effect of over 50% in size
Procedure, shortened: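 Cells were seeded together with NanoLuc luciferase and a prosubstrate that viable cells reduce to a luciferase substrate. After a 5 h incubation at 37 C/5% CO2, compounds were added and luminescence was measured repeatedly during 40 h of treatment.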

[8] = A CellTox Green Cytotoxicity Assay to monitor cytotoxicity in HEK293 cells - 24 hour (AID 1224875); further: series mostly up to about 77 µM; nearly all actives have a fitted effect of over 45% in size
Procedure, shortened: as §2

[9] = A CellTox Green Cytotoxicity Assay to monitor cytotoxicity in HepG2 cells - 16 hour (AID 1224876); further: nearly all actives have a fitted effect of over 45% in size
Procedure, shortened: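 Read-out is fluorescence of a cyanine dye excluded from live cells that stains DNA of dead HepG2 cells, with signal proportional to cytotoxicity. Plates were read at 0, 8, 16, 24, 32 and 40 h after compound addition.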

[10] = qHTS RealTime-Glo MT Cell Viability Assay in HEK293 cells - 16 hour (AID 1224872)
Procedure, shortened: as §1
On the % scale 0 is the no-effect control and ±100 the full control effect.

O=C(Nc1cccc(C2=NCCN2)c1)Nc1cccc(C2=NCCN2)c1
inactive: activity change, negative = cytotoxicity [1] 1.81% [at 15.8 µM] | activity change, negative = cytotoxic [2] -5.26% [at 15.8 µM] | cytotoxicity [3] -3.81% [at 15.8 µM] | activity change, negative = cytotoxic [4] 2.87% [at 15.8 µM] | cytotoxicity increase [5] -2.61% [at 15.8 µM] | viability change, negative = cytotoxic [6] 1.42% [at 15.8 µM] | max response [7] -2.84% | activity change [8] -4.45% [at 15.8 µM, stronger effect = higher value] | cytotoxicity increase [9] -11.3% [at 15.8 µM]

C=CCOCC(O)CCl (stereo unspecified)
inactive: outcome [1] | Potency [2] | Potency [3] | Potency [5] | Potency [10] | outcome [6] | max response [7] 0.946% | Potency [8] | Potency [9]

CC(C)COC(=O)/C=C/c1ccccc1
inactive: outcome [1] | Potency [2] | Potency [3] | outcome [4] | Potency [10] | outcome [6] | max response [7] -4.89% | Potency [8] | Potency [9]

C[C@H]1O[C@H](O[C@H]2[C@H](O)[C@@H](O)[C@@H](O[C@H]3[C@H](O)[C@@H](O)[C@H](O)O[C@@H]3CO)O[C@@H]2CO)[C@H](O)[C@@H](O)[C@@H]1N[C@H]1C=C(CO)[C@@H](O)[C@H](O)[C@H]1O
inactive: outcome [1] | Potency [2] | Potency [3] | outcome [4] | Potency [5] | max response [7] 6.78% | Potency [8] | Potency [9]

CCCOC(=O)CCCCC(=O)OCCC
inactive: outcome [1] | Potency [2] | Potency [3] | outcome [4] | Potency [5] | outcome [6] | max response [7] -4.84% | Potency [8] | Potency [9]

C=C(C)[C@@H]1CC[C@@H](C)C[C@@H]1O
inactive: outcome [1] | Potency [2] | Potency [3] | outcome [4] | Potency [5] | outcome [6] | max response [7] 0.357% | Potency [8] | Potency [9]

COC(=O)CCC(=O)O
inactive: outcome [1] | Potency [2] | Potency [3] | Potency [5] | Potency [10] | outcome [6] | max response [7] 8.17% | Potency [8] | Potency [9]

COC(/C=C(\C)CCC=C(C)C)OC
inactive: outcome [1] | Potency [2] | outcome [4] | Potency [5] | outcome [6] | max response [7] 4.55% | Potency [9]

CC(C)(C)NCCO
inactive: outcome [1] | Potency [3] | outcome [4] | Potency [5] | Potency [10] | outcome [6] | max response [7] 6.71% | Potency [8] | Potency [9]

COc1ccc(/C=N/NC(=O)c2ccncc2)cc1OC
inactive: outcome [1] | Potency [3] | outcome [4] | Potency [5] | Potency [10] | outcome [6] | max response [7] -6.3% | Potency [8] | Potency [9]

O=CO
inactive: activity change, negative = cytotoxicity [1] 0.773% [at 6.97 µM] | activity change, negative = cytotoxic [2] 1.16% [at 6.97 µM] | cytotoxicity [3] -3.71% [at 6.97 µM] | activity change, negative = cytotoxicity [10] 2.46% [at 6.97 µM] | viability change, negative = cytotoxic [6] -8.93% [at 6.97 µM] | max response [7] -0.6% | cytotoxicity increase [9] -13.8% [at 6.97 µM]

O=C(O)c1ccccc1C(=O)Nc1ccc(S(=O)(=O)Nc2nccs2)cc1
inactive: outcome [1] | Potency [2] | Potency [3] | Potency [5] | Potency [10] | outcome [6] | max response [7] -1.33% | Potency [8] | Potency [9]

O=[Si]=O
inactive: outcome [1] | Potency [2] | Potency [3] | Potency [5] | Potency [10] | outcome [6] | max response [7] 0.247% | Potency [8] | Potency [9]

CCOC(=O)CCCCCCCCC(=O)OCC
inactive: outcome [1] | Potency [2] | Potency [3] | Potency [5] | Potency [10] | outcome [6] | max response [7] 5.25% | Potency [8] | Potency [9]

Nc1ccc(C(=O)OCC(O)CO)cc1 (stereo unspecified)
inactive: outcome [1] | Potency [2] | Potency [3] | Potency [5] | outcome [6] | max response [7] 2.88% | Potency [8] | Potency [9]

CCC(CO)CO
inactive: outcome [1] | Potency [2] | Potency [3] | Potency [5] | Potency [10] | outcome [6] | max response [7] -4.1% | Potency [8] | Potency [9]

Nc1ccc(S(=O)(=O)NC(=O)c2ccccc2)cc1
inactive: outcome [1] | Potency [2] | Potency [3] | Potency [5] | Potency [10] | outcome [6] | max response [7] 2.96% | Potency [8] | Potency [9]

COc1ccc(OC)c(NC(=O)CC(C)=O)c1
inactive: outcome [1] | Potency [2] | Potency [3] | Potency [5] | Potency [10] | outcome [6] | max response [7] 2.24% | Potency [8] | Potency [9]

Cc1ccccc1C
inactive: outcome [1] | Potency [2] | Potency [3] | Potency [5] | Potency [10] | max response [7] 13.2% | Potency [8] | Potency [9]

CC(=O)OCCCc1ccccc1
inactive: outcome [1] | Potency [3] | outcome [4] | Potency [5] | Potency [10] | outcome [6] | max response [7] 4.03% | Potency [8] | Potency [9]

CC(C)(CO)[C@@H](O)C(=O)NCCCO
inactive: outcome [1] | Potency [2] | Potency [3] | Potency [5] | outcome [6] | max response [7] 4% | Potency [8] | Potency [9]

CNC(=O)C(c1ccccc1)c1ccccc1
inactive: outcome [1] | Potency [3] | outcome [4] | Potency [5] | Potency [10] | outcome [6] | max response [7] 0.511% | Potency [8]

FC(F)(F)/C(=N\OCC1OCCO1)c1ccc(Cl)cc1
inactive: outcome [1] | Potency [2] | Potency [3] | Potency [5] | Potency [10] | max response [7] 3.42% | Potency [8] | Potency [9]

O=C(O)c1ccc(OCCN2CCCCC2)cc1
inactive: outcome [1] | Potency [3] | outcome [4] | Potency [5] | Potency [10] | outcome [6] | max response [7] 5.16% | Potency [8] | Potency [9]
